D3 ag: D3 dopamine receptor (human) agonism; D3R DiscoveRx beta-arrestin cells, luminescence, 90 min; max activation, %; 410,000 compounds, 0.58% hits; in the data active = max activation above about 30%
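Cells at 1500/well, incubated overnight, then treated with pinned compounds (dopamine as control) for 90 min at 37 degrees C. DiscoveRx reagent added for 30 - 60 minutes at room temperature; luminescence read.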
D1 agonist: agonists of human D1 dopamine receptor. 360,000 compounds, 1% hits. HEK293 T-REx D1 cells, calcium flux, agonist mode. activation, % at 2 µM. P21728; in the data active = activation above about 30%
Target sequence (P21728 whole entry, looked up): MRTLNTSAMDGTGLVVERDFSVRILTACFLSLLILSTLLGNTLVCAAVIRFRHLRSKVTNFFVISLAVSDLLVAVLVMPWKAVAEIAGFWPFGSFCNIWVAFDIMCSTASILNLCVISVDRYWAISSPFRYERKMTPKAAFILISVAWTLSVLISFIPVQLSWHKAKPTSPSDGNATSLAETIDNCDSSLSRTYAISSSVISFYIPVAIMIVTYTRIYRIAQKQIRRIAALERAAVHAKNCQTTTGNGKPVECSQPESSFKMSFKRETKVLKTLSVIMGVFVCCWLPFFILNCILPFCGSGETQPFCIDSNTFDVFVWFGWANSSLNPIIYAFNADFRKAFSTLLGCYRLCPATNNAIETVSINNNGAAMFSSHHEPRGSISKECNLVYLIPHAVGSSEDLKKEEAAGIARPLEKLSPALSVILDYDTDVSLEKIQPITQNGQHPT
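Inducible HEK293 T-REx D1 cells, force-coupled to calcium signalling, were plated at 4000 cells/well with tetracycline and held overnight at 30 C. After no-wash calcium dye loading, compound-evoked calcium rise over 180 s flagged agonists.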
D1 antagonist: human D1 dopamine receptor antagonism. activity change, negative = inhibition, % at 10 µM. AID 504652. P21728. HEK293 TREx D1 cells, calcium flux, dopamine EC80; hits give low values. 360,000 compounds, 3.2% hits; in the data active = activity change below about -30%
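Tetracycline-induced HEK293 Trex D1 cells, force-coupled to calcium, dye-loaded; compounds added and read 180 s, then EC80 dopamine added and calcium flux tracked kinetically another 180 s.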
D1 PAM: potentiators of human D1 dopamine receptor. potentiation, % at 10 µM. HEK293 TREx D1 cells, calcium flux, dopamine EC20 potentiation. 360,000 compounds, 0.036% hits. AID 504651. P21728; in the data active = potentiation above about 30%
D3 antag: antagonists of human D3 dopamine receptor. P35462. D3R cells, DiscoveRx beta-arrestin luminescence, antagonist mode; hits give low values. max response, negative = inhibition, %. 360,000 compounds, 2.5% hits; in the data active = max response below about -50%; inconclusive = no clear call, values can overlap the other calls
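Cells expressing the human receptor were seeded at 1500 cells/well, incubated overnight at 37 degrees C in 5% CO2, then exposed to library compounds with dopamine controls for 90 minutes at 37 degrees C before luminescent detection.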
Hits are given with their value; . = inactive; ? = inconclusive; / = not tested or not shown; ! = not active in a repeat. In the library only some 6% were active in any assay of this set; here they are far more common.

SMILES	D3 ag	D1 agonist	D1 antagonist	D1 PAM	D3 antag
Cc1ccc2c(c1)cc1c(=O)n(CC(=O)NC3CCCCC3)nc(C)n12	.	.	.	.	/
COCc1cc(C)nc(SCC[N+](C)(C)CC(=O)c2ccccc2)c1C#N	.	.	.	.	-55
O=S(=O)(/N=C(\c1ccc(F)cc1)N1CCOCC1)c1ccccc1	.	/	/	/	.
COCCCNC(=O)Cn1c(=O)n(-c2ccc(C)cc2)c(=O)c2c1c1cc(C)ccc1n2C	.	.	.	.	/
CN1CCN(Cn2cc(/C=C/C(=O)c3ccccc3)c3ccccc32)CC1	.	.	.	.	.
CC(=O)Nc1ccc(Nc2cc(C)nc3c(-c4ccccc4)cnn23)cc1	.	.	-40.2	.	.
COc1ccc(Cl)cc1NC(=O)CSc1nccn1-c1ccc(Cl)cc1	.	.	.	.	/
COc1cc2cc(CCCOC(=O)c3cc(OC)c(OC)c(OC)c3)oc(=O)c2cc1OC	55	/	/	/	.
Cc1ccc(OCCCN2CCCC2)c(C)c1	.	.	.	.	-52
CCCCN1C(=O)C2Cc3c([nH]c4ccccc34)CN2C1=S (stereo not drawn)	.	.	-33	.	.
CCCCOc1ccc(C(=O)NCCc2csc3nc(-c4ccccc4F)nn23)cc1	.	.	.	.	/
COc1ccc(-c2sc(Nc3ccccc3)n[n+]2-c2ccc(F)cc2)cc1Br	.	.	.	.	.
Cc1cc(N)c2cc(NC(=O)/C=C/c3ccccc3Cl)ccc2n1	.	.	.	.	-83
Cc1ccc(OCC(O)Cn2c(N)nc3c2c(=O)n(C)c(=O)n3C)cc1 (stereo not drawn)	53	.	.	.	.
CCOc1ccc2nc(NC(=O)CN3C(=O)C4CCCCC4C3=O)sc2c1 (stereo not drawn)	.	.	.	.	.
COc1cc(OC)c(NC(=O)CSc2nc3ccncc3[nH]2)cc1Cl	.	.	.	.	/
CCCCOC(=O)CSc1nc2c(cc1C#N)C(=O)CC(C)(C)C2	.	.	-39	.	.
COc1ccc(S(=O)(=O)Cc2ccc(C(=O)NC(C)C)o2)cc1	.	.	.	.	.
Cc1cccc(C(=O)Nc2ccc3c(c2)C(=O)NC3=O)c1	.	.	.	.	.
FC(F)(F)c1ccc(Cl)c(Nc2nnc(-c3ccncc3)s2)c1	.	/	/	/	-56
Cc1nn(-c2ccccc2)c(C)c1/C=C/C(=O)OCC(=O)Nc1ccc(S(N)(=O)=O)cc1	.	.	-32	/	.
O=C(NCCc1ccc(Cl)cc1)c1ccc(CS(=O)(=O)Cc2ccccc2F)o1	.	.	.	.	/
Cc1c(CN2CCC(CO)(Cc3cccc(C(F)(F)F)c3)CC2)c2ccccc2n1C	.	82	.	.	.
O=C(CCn1c(=O)sc2ccccc21)NCCC1=CCCCC1	.	.	.	.	-108.2
COc1ccc(C(=O)Oc2ccc(/C=N/O)cc2)cc1	.	.	-35	.	.
SMILES	D3 ag	D1 agonist	D1 antagonist	D1 PAM	D3 antag
CC(C)CCNC(=O)C(=O)NCCC1=CCCCC1	.	.	-46.9	.	.
CCCCn1c(SCC(=O)N2CCC(C)CC2)nc2ccsc2c1=O	30	.	.	.	.
O=C(NCCCN1CCN(c2ccccc2F)CC1)Nc1ccccc1[N+](=O)[O-]	.	.	-54	.	-89
Cc1ccc(S(=O)(=O)N(CC(=O)N/N=C/c2cccc(C)c2)c2cccc3cccnc23)cc1	.	.	-30.2	.	.
C=Cc1ncc(OC)c2c1[nH]c1ccccc12	.	.	-55.2	.	.
Cc1ccc(S(=O)(=O)Nc2ccc3c(c2)nc(CCN2CCCCC2)n3C)cc1	.	.	.	.	-78.9
Cc1cccc(NC(=O)c2ccc(C(=O)Nc3cccc(C)c3C)cc2)c1C	.	.	.	.	/
Cc1nn(C)c(C(=O)NCc2ccc(Cl)cc2)c1Cl	.	.	-63	.	.
O=c1oc(-c2ccccc2F)nc2c1cnn2-c1ccccc1	.	.	.	.	-64.5
CCN1C(=O)[C@H]2[C@@H](c3ccc(OC)cc3)N[C@]3(CCCN(CC4CCCCC4)C3=O)[C@H]2C1=O	.	/	/	/	.
O=C(CSc1nnc(CNc2ccccc2)o1)N1CCN(C(=O)c2ccco2)CC1	.	.	-38.2	.	.
O=C(C[n+]1cccc(C(=O)Nc2ccccc2)c1)c1ccc(Cl)cc1	.	/	/	/	?
CCOC(=O)Cn1nc(NC(=O)c2ccc(C(=O)OC)cc2)cc1C	.	.	.	.	.
O=C1C=CC(=O)c2c(O)c(N3CCN(CCO)CC3)c(Cl)c(O)c21	.	/	/	/	-121
CC(C)(C)OC(=O)Cc1nnc(-c2nc3ccccc3[nH]2)o1	/	.	-33	.	/
O=C(/C=C/c1ccco1)Nc1ccc(-c2nc3ccccc3[nH]2)cc1	.	.	.	.	.
COc1cccc(NC(=O)Nc2nc(SC(C)(C)C)ns2)c1	.	.	-40	.	.
C=C(C)c1cccc(C(C)(C)NC(=O)N2CCC(C)CC2)c1	.	.	-43	.	.
COc1ccc(-n2c(=O)c3c4c(sc3n(Cc3ccc(C)cc3C)c2=O)CCC4)c(OC)c1	.	.	.	.	/
COC(=O)/C(=C\c1c(OC)cc(OC)cc1OC)C(=O)c1ccc2c(c1)OCO2	.	/	/	/	-93.5
O=C(NCCc1ccccc1F)C1CCCN1S(=O)(=O)c1ccc2ccccc2c1 (stereo not drawn)	.	41	-53	.	.
COc1ccc(CNC(=O)c2ccc(N3CCCC3)c(NC(=O)NCc3ccc(F)cc3)c2)cc1	.	.	.	.	/
C[C@H](CO)N1C[C@H](C)[C@@H](CN(C)C(=O)Nc2ccc(C(F)(F)F)cc2)Oc2c(NC(=O)Nc3ccc4c(c3)OCO4)cccc2C1=O	.	/	/	/	.
C=CCOc1ccc(/C(O)=C2/C(=O)C(=O)N(CCCn3ccnc3)C2c2cccs2)cc1 (stereo not drawn)	.	.	-52	.	.
CCc1cccc(NC(=O)CN(c2ccc(C)cc2)S(=O)(=O)c2cccs2)c1	.	.	.	.	/
COc1ccc2nc(NC(=O)c3nc(S(=O)(=O)Cc4cccc(C)c4)ncc3Cl)sc2c1	.	.	-30.8	.	/
S=c1[nH]nc(COc2ccccc2)n1/N=C/c1ccncc1	.	.	/	.	.
Cc1ccc(S(=O)(=O)N2C[C@H]3n4c(=O)ccc(=O)n4C[C@H](OC(=O)NCC4CCCCC4)[C@@]3(O)C2)cc1	.	/	/	/	.
Cc1cc(C)nc(/N=C(\N)Nc2ccc([N+](=O)[O-])cc2)n1	.	.	.	.	.
CCOc1ccccc1CNS(=O)(=O)c1ccc2c(c1)C(C)(C)C(=O)N2C	.	.	-34.6!	.	.

Source: PubChem
